Rows were chosen to be rich in hits. Some 3.4% of all compounds tested hit in one or more screens of this group.
GoLoco inh red – qHTS Assay for Inhibitors of RGS12 GoLoco Motif Activity (Red Fluorophore) | AID 880, 2007 | Potency, µM (titrated, usually from 61.6 µM), for the others: top-dose activity, negative = inhibition, hits mostly inhibitors | Gai1:RGS12 GoLoco peptide FP, rhodamine, 10 min | 230,000 tested, 0.44% active; active means well fitted inhibition curve with a large enough effect, not every such curve was filed as active; inactive means no such curve, though single readings can be large or run the other way; further: potency means the concentration at half of the fitted maximal effect; on the % scale 0 is the no-effect control and ±100 the full control effect; nearly all actives have a fitted effect of over 30% in size
Target sequence (P63096 whole entry, looked up): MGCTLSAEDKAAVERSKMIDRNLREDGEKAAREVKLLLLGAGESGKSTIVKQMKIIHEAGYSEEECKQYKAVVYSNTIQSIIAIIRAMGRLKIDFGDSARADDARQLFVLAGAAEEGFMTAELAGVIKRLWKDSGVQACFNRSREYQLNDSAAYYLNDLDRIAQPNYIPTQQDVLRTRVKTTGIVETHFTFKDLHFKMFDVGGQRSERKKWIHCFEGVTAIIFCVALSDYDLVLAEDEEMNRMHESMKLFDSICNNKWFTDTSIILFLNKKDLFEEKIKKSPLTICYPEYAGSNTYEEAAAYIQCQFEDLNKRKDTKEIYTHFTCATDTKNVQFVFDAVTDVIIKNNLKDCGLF
Tau ThT inhib – qHTS for Inhibitors of Tau Fibril Formation, Thioflavin T Binding | Microtubule-associated protein tau (Homo sapiens), P10636 | recombinant tau K18 P301L, heparin-induced fibrillization, ThT fluorescence | Potency, µM (top dose mostly 57.4 µM), for inactives: at the top dose activity, negative = inhibition, most hits filed as inhibitors | 270,000 tested, 2.1% active | AID 1460, 2008; further: potency means the concentration at half of the fitted maximal effect; on the % scale 0 is the no-effect control and ±100 the full control effect; nearly all actives have a fitted effect of over 55% in size
Target sequence (P10636 561-689 P618L limits assumed): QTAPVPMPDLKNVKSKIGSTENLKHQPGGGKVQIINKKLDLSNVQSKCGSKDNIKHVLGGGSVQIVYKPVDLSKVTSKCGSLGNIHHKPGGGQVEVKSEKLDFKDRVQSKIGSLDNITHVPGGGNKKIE
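Heparin-induced fibrillization of the P301L-mutant K18 repeat-domain fragment of human tau was followed by ThT binding in quantitative high-throughput format.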
Tau fluor cs – Counterscreen qHTS for Inhibitors of Tau Fibril Formation, Fluorescence Polarization. tau K18 P301L Alexa594 fluorescence, heparin fibrillization. Potency, µM (doses to about 57.7 µM), without a hit: top-dose activity change, negative = decrease. 280,000 tested, 0.93% active; further: potency means the concentration at half of the fitted maximal effect; on the % scale 0 is the no-effect control and ±100 the full control effect; nearly all actives have a fitted effect of over 55% in size
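Human tau K18 P301L (15 uM unlabeled, 0.24 uM Alexa 594-labeled) in 100 mM sodium acetate pH 7 with 20 uM heparin, 6 hr at 37 C. ThT 30 uM added, 1 hr ambient; Alexa 594 FP and total fluorescence read at 555/632 nm.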
KDM4E inh – qHTS Assay for Inhibitors of Human Jumonji Domain Containing 2E (JMJD2E); Lysine-specific demethylase 4E (Homo sapiens), B2RXH2; JMJD2E catalytic domain, FDH-coupled NADH fluorescence (FDH is formaldehyde dehydrogenase); Potency, µM (top dose mostly 57.1 µM), inactives show at the top dose activity change, negative = inhibition, actives largely listed as inhibitors; 230,000 tested, 1.6% active; active means well fitted inhibition curve with a large enough effect, not every such curve was filed as active; inconclusive means small, poorly fitted or top-dose-only effect, or another doubt; inactive means no such curve, though single readings can be large or run the other way;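 further: potency means the concentration at half of the fitted maximal effect; 0% = wells with enzyme and -100% = buffer wells without enzyme; nearly all actives have a fitted effect of over 50% in size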
Tau FP inhib – qHTS for Inhibitors of Tau Fibril Formation, Fluorescence Polarization | 280,000 tested, 0.39% active | Potency, µM (top dose mostly 57.7 µM), without a hit: at the top dose activity, negative = inhibition, hits mostly inhibitors | K18 P301L tau heparin fibrillization, Alexa594 FP, 6 h; further: potency means the concentration at half of the fitted maximal effect; on the % scale 0 is the no-effect control and ±100 the full control effect; nearly all actives have a fitted effect of over 55% in size
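K18 P301L tau (15 uM unlabeled/0.24 uM Alexa 594-labeled, final) + compound + heparin 20 uM final; 100 mM NaOAc pH 7; 6 hr 37 C; ThT 30 uM final added, 1 hr RT; FP ex 555/em 632 nm.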
Tau fibril TEM – Transmission Electron Microscopy Assay for Inhibitors of Tau Fibrillization; shares compounds with Tau ThT inhib; recombinant tau K18 P301L fibrillization, TEM grading; stronger effect = higher value; fibril grade (0 = clumped fibrils, 4 = only tiny pieces) (test concentration not listed); 45 tested, 70% active;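 active means compounds whose electron micrographs showed tau fibrils broken into shorter filaments or fragments, graded high on fibril breakup; inconclusive means micrographs gave an unclear fibril picture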
tau fibril sed – Sedimentation Assay for Inhibitors of Tau Fibrillization; inhibition, % at 100 µM; 110 tested, 50% active; AID 1720, 2009; shares compounds with Tau ThT inhib; recombinant tau K18 P301L (four-repeat tau fragment), sedimentation SDS-PAGE densitometry; in the data active means inhibition above about 40%; inconclusive means no clear call, values can overlap the other calls; inactive means below about 18%
* marks the source's active call; other numbers are inactive results; ? = inconclusive; . = not tested or not shown; [ ] = remark or other dose. Unless noted, the call rests on the fitted dose curve; in most records, active means well fitted curve in the direction sought with a large enough effect; inconclusive means small, poorly fitted or top-dose-only effect, or another doubt; inactive means no such curve, though single readings can be large; an effect the other way counts as inactive or inconclusive.

SMILES	GoLoco inh red	Tau ThT inhib	Tau fluor cs	KDM4E inh	Tau FP inhib	tau fibril sed	others
CCOc1cc(C2NC(=O)c3c(sc4c3CCN(C)C4)N2)ccc1OC(=O)c1ccccc1Cl (centres undefined)	.	?	-5%	.	0%	.
CCOC(=O)c1nn(-c2ccc(C)c(C)c2)c(=O)c2c(N)scc12	.	-10%	-15%	3%	-5%	?
CCOC(=O)c1nn(-c2cccc(C(F)(F)F)c2)c(=O)c2c(N)scc12	.	.	.	.	.	41*
O=C(NCCCO)Nc1ccc2nc(-c3ccco3)c(-c3ccco3)nc2c1	14%	?	7.1µM*[quencher]	?	?	74*	Tau fibril TEM=4.5*
Cc1ccc(-c2ccc(/C=N/N=C3/NC(=O)C(CC(=O)O)S3)o2)c([N+](=O)[O-])c1 (centres undefined)	9%	10µM*	-23%	-8%	?	?	Tau fibril TEM=?
CC(C)(C)c1ccc(NC(=O)N2CCN(c3ccc([N+](=O)[O-])cn3)CC2)cc1	8%	?	?	67%	?	15
COc1ccc2c(c1)cc(CNc1ccc(OC)c(OC)c1)c(=O)n2CC(=O)Nc1ccccc1C	.	?	?	.	8%	.
Cc1ccc2ccc(C(Nc3ccccn3)c3ccccc3)c(O)c2n1 (centres undefined)	0%	?	-19%	?	6%	.
COc1ccc2c(c1)c(CC(=O)Nc1c(C)cccc1C)c(C)n2C(=O)c1ccc(Cl)cc1	.	5%	-4%	.	-13%	.
CCOC(=O)C1=C(C)NC2=C(C(=O)c3ccccc32)C1c1cccnc1 (centres undefined)	18%	?	-9%	2%	6%	.
Cc1ccc(SCc2cc(=O)n(C)[nH]2)cc1	-10%	2.2µM*	?	?	?	14
O=C(O)CC1S/C(=N/N=C/c2ccc(-c3ccccc3[N+](=O)[O-])o2)NC1=O (centres undefined)	-22%	2.2µM*	-30%	-28%	?	58*	Tau fibril TEM=4*
CCOC(=O)c1nn(-c2ccccc2)c(=O)c2c(N)sc(C)c12	.	.	.	.	.	4
COc1ccc2oc(-c3ccc(NC(=O)c4ccc(N5CCOCC5)c([N+](=O)[O-])c4)cc3)nc2c1	6%	2.8µM*	-19%	3%	-6%	12	Tau fibril TEM=0
Cc1cc(C)c2c(CC(=O)N(Cc3ccccc3)C3CCS(=O)(=O)C3)coc2c1 (centres undefined)	.	-15%	-11%	.	7%	.
Cc1cc(C)cc(-n2c(SCC(=O)Nc3ccccc3F)nc3c(oc4ccccc43)c2=O)c1	.	-8%	-16%	.	-17%	.
COc1ccc(/C=N/Nc2nc(-c3cccc(S(=O)(=O)N4CCCC4)c3)cs2)cc1OC	13%	?	?	?	10%	.
Cc1ccccc1NC(=O)Nc1nnc(N2CCCCCC2)s1	.	-6%	-6%	.	-9%	.
COc1ccc2c(c1)c(CC(=O)Nc1ccc(C(C)=O)cc1)c(C)n2C(=O)c1ccc(Cl)cc1	4%	?	?	-13%	?	12
O=S(=O)(c1ccc2nc(-c3ccco3)c(-c3ccco3)nc2c1)N1CCOCC1	0%	4µM*	4µM*[quencher]	?	8.9µM*	58*	Tau fibril TEM=2*
COc1ccc(Nc2nc(-c3sc(NC(C)=O)nc3C)cs2)cc1	1%	13µM*	?	-16%	4%	42*	Tau fibril TEM=3*
O=C(Nc1cc(-c2nc3ccccc3o2)ccc1Cl)c1ccc(N2CCCCC2)c([N+](=O)[O-])c1	.	?	-19%	.	-17%	.
CCOC(=O)N1CCc2c(sc3c2c(=O)n(Cc2ccccc2)c(=O)n3CC(=O)Nc2ccccc2F)C1	.	0%	-23%	.	?	.
CCCCN(Cc1ccccc1)C(=O)c1oc(=O)c2ccccc2c1-c1ccc(C)cc1	.	-12%	-15%	.	-8%	.
Cc1ccc(S(=O)(=O)c2nc(S(=O)(=O)c3ccc(C)cc3)c(NCCCOC(C)C)s2)cc1	.	-6%	-17%	.	2%	.
SMILES	GoLoco inh red	Tau ThT inhib	Tau fluor cs	KDM4E inh	Tau FP inhib	tau fibril sed	others
CCOC(=O)C(=Cc1ccc(F)cc1)C(=O)OCC	7%	?	4%	-2%	2%	.
CCOC(=O)c1nn(-c2ccc(OC)cc2)c(=O)c2c(N)scc12	-15%	8.9µM*	?	?	?	66*	Tau fibril TEM=2*
Cc1ccc(C2=NNC(=Nc3ccc(F)cc3)SC2)cc1	-2%	16µM*	?	-1%	-21%	?	Tau fibril TEM=3*
CC(=O)Nc1ccc(NC(=O)c2ccco2)cc1	4%	-17%	-14%	-4%	-12%	.
CCOC(=O)c1nn(-c2ccc(Cl)c(Cl)c2)c(=O)c2c(N)scc12	.	.	.	.	.	12
CC(/C=C1\SC(=S)N(NC(=O)c2cccc(O)c2)C1=O)=C\c1ccccc1	18%	7.1µM*	14µM*[quencher]	?	14µM*	?	Tau fibril TEM=0
CCOC(=O)c1cc(-c2ccc(OC)cc2)n(CCC(=O)Nc2cccc(C(C)=O)c2)c1C	.	1%	?	.	-4%	.
CC(C)c1ccc(NS(=O)(=O)c2ccc3[nH]cc(C(=O)NCCc4ccccc4)c(=O)c3c2)cc1	.	5%	-8%	.	?	8
CCOc1cc(/C=C2\C(=O)NN(c3ccccc3)C2=O)cc([N+](=O)[O-])c1O	-10%	?	-23%	-5%	-12%	.
CCOC(=O)c1nn(-c2ccccc2)c(=O)c2c(NC(=O)c3ccccc3)scc12	.	.	.	.	.	2
O=C(O)c1cccc(CN2C(=O)S/C(=C/c3cccc([N+](=O)[O-])c3)C2=O)c1	-1%	.	-1%[0.0958 µM]	-6%	-6%[0.0958 µM]	.
COc1cccc(NC(=O)Cn2c(=O)n(-c3ccc(C)cc3)c(=O)c3ccccc32)c1	.	8%	-28%	.	-3%	.
CCn1cc2nc(SCc3cc(C)ccc3C)n(Cc3ccc(Cl)cc3)c(=O)c2n1	.	10%	0%	.	0%	.
COc1ccc(CNC(=O)Cn2nc(C)n3cccc3c2=O)cc1	.	17%	-15%	.	?	5
Cc1ccc(NC(=O)N2CCN(c3ccccn3)CC2)cc1	10%	?	-3%	?	1%	18
CC(C)Cn1c(O)c(/C=C2\C=NN=C2c2ccccc2)sc1=S	-7%	-11%	-27%	1%	20µM*	14
COc1ccc(-c2nc(SCC(=O)Nc3nccs3)c(-c3ccc(Cl)cc3)[nH]2)cc1	2%	3%	0%	2%	5%	.

Compound activity: PubChem, National Center for Advancing Translational Sciences (NCATS)
